The term inhibition denotes the drop in the measured response relative to a control, in per cent.

Consider seven molecules from ChEMBL document CHEMBL1961873, “Compounds: GSK PKIS; Assays: Nanosyn kinase panel” (2012).

Assay [1] deals with Serine/threonine-protein kinase MARK2 (Homo sapiens) (UniProt Q7KZI7). Particulars: at 1 µM.
For assay [2], the target named is PAS domain-containing serine/threonine-protein kinase (Homo sapiens) (UniProt Q96RG2). Conditions: at 0.1 µM.
Assay [3] has the same target. Particulars: at 1 µM.
Assay [4] addresses Phosphorylase b kinase gamma catalytic chain, skeletal muscle/heart isoform (Homo sapiens) (UniProt Q16816). Particulars: at 0.1 µM.
For assay [5] the target is unchanged. Conditions: at 1 µM.
Assay [6] concerns the target T1, Phosphorylase b kinase gamma catalytic chain, liver/testis isoform (Homo sapiens) (UniProt P15735).
T1 sequence (whole entry): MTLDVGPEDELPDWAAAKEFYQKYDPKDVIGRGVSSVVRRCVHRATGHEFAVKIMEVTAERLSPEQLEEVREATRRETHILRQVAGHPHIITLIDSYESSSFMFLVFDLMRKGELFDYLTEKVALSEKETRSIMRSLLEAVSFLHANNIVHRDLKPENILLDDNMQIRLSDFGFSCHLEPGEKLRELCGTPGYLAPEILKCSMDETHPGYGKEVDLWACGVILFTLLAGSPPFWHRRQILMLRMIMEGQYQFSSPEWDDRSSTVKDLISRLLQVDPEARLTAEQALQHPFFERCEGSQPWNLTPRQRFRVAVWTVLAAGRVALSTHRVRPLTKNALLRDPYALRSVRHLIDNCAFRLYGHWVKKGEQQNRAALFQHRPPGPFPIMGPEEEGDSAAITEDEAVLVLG
Conditions: at 0.1 µM.

Assay [7] concerns the target T1, Phosphorylase b kinase gamma catalytic chain, liver/testis isoform (Homo sapiens). Conditions: at 1 µM.
The target in assay [8] is Serine/threonine-protein kinase pim-1 (Homo sapiens) (UniProt P11309). Particulars: at 0.1 µM.
For assay [9] the target is unchanged. Particulars: at 1 µM.
Assay [10] deals with Serine/threonine-protein kinase pim-2 (Homo sapiens) (UniProt Q9P1W9). Conditions: at 0.1 µM.
Assay [11] has the same target. Conditions: at 1 µM.
Assay [12] concerns the target Serine/threonine-protein kinase pim-3 (Homo sapiens) (UniProt Q86V86). Particulars: at 0.1 µM.
The target is the same in assay [13]. Conditions: at 1 µM.
The target in assay [14] is T2, MAP kinase-activated protein kinase 5 (Homo sapiens) (UniProt Q8IW41).
T2 sequence (whole entry): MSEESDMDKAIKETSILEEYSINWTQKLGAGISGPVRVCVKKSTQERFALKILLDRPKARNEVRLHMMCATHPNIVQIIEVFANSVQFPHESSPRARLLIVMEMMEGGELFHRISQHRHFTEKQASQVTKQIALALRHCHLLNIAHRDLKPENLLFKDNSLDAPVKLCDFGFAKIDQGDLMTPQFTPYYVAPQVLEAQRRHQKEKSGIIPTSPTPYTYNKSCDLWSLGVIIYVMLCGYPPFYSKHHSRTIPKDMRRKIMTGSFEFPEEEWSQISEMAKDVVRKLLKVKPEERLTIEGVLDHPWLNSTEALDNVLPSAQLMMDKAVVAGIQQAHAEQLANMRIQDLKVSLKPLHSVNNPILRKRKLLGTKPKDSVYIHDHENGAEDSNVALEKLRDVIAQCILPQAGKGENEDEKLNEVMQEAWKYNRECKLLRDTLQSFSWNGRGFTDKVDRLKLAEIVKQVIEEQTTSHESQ
Particulars: at 0.1 µM.

For assay [15], the target named is T2, MAP kinase-activated protein kinase 5 (Homo sapiens). Conditions: at 1 µM.
Assay [16] addresses Serine/threonine-protein kinase SIK1 (Homo sapiens) (UniProt P57059). Particulars: at 0.1 µM.
For assay [17] the target is unchanged. Conditions: at 1 µM.
The target of assay [18] is Serine/threonine-protein kinase SIK2 (Homo sapiens) (UniProt Q9H0K1). Particulars: at 0.1 µM.
Assay [19] has the same target. Conditions: at 1 µM.
Assay [20] has as its target T3, Serine/threonine-protein kinase TBK1 (Homo sapiens) (UniProt Q9UHD2).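 Note: values are the mean TBK1 inhibition, taken from the GSK PKIS screening data.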
T3 sequence (whole entry): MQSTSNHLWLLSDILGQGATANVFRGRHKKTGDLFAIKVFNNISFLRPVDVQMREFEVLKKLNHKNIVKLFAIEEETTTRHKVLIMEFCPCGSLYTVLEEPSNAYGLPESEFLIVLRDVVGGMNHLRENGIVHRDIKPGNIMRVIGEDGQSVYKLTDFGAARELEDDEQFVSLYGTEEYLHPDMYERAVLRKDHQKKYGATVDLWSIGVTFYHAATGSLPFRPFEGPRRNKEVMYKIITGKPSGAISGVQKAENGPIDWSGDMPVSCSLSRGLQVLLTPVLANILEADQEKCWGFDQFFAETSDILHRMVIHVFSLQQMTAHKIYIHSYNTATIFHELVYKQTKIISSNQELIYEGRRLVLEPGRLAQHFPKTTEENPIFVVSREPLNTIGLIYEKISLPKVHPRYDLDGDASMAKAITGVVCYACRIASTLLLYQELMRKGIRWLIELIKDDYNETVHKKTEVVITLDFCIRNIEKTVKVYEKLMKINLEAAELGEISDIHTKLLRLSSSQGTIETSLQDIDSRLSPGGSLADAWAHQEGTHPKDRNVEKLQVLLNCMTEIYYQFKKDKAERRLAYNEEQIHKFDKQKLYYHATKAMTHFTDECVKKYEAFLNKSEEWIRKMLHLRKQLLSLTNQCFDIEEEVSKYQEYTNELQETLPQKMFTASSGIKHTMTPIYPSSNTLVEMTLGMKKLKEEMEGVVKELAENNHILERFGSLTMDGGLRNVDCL
Conditions: at 0.1 µM.

PAS domain-containing serine/threonine-protein kinase (Homo sapiens), sequence (Q96RG2 whole entry, the tested form may be a part): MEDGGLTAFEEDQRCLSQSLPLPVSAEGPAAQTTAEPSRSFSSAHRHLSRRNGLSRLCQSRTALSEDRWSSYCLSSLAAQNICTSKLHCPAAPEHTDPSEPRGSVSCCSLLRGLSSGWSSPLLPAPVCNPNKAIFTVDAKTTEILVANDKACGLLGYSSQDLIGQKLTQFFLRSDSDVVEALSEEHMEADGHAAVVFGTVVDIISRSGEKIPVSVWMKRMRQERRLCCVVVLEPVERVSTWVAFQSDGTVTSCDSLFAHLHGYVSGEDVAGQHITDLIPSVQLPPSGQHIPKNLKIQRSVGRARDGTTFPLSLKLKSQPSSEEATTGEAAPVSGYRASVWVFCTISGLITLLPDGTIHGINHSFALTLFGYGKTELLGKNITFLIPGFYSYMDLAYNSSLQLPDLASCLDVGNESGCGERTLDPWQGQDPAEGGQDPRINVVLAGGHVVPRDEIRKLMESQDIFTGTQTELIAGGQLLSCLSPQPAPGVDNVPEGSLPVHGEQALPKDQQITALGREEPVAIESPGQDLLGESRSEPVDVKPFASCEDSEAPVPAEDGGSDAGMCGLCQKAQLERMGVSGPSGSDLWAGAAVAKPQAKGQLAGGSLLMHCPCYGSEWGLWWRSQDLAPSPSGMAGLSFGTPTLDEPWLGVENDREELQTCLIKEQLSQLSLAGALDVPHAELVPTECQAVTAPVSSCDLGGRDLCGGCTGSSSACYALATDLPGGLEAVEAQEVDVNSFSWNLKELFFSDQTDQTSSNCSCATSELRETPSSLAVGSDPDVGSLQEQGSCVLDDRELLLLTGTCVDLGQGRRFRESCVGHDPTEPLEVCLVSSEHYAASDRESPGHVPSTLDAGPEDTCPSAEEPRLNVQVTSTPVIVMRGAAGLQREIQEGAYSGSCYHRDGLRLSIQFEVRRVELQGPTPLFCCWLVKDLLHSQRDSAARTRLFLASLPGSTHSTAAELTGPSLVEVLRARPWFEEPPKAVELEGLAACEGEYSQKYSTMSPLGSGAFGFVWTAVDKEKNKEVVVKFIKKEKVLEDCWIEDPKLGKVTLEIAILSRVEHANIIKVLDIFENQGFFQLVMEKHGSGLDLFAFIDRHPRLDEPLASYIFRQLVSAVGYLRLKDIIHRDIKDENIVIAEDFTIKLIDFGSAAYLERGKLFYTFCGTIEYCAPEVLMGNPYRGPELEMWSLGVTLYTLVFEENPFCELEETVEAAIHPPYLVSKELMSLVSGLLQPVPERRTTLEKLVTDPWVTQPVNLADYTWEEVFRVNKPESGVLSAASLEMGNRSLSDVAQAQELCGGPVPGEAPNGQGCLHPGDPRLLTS
Serine/threonine-protein kinase pim-1 (Homo sapiens), sequence (P11309 whole entry, looked up): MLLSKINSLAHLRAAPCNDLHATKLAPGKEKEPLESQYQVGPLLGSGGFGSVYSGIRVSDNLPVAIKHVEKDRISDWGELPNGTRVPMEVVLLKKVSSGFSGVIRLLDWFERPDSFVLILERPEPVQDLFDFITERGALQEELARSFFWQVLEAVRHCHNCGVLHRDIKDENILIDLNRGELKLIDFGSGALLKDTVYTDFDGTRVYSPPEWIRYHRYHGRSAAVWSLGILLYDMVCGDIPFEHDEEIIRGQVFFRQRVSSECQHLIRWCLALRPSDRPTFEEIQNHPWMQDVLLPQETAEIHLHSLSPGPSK
Phosphorylase b kinase gamma catalytic chain, skeletal muscle/heart isoform (Homo sapiens), sequence (Q16816 whole entry, looked up, canonical isoform): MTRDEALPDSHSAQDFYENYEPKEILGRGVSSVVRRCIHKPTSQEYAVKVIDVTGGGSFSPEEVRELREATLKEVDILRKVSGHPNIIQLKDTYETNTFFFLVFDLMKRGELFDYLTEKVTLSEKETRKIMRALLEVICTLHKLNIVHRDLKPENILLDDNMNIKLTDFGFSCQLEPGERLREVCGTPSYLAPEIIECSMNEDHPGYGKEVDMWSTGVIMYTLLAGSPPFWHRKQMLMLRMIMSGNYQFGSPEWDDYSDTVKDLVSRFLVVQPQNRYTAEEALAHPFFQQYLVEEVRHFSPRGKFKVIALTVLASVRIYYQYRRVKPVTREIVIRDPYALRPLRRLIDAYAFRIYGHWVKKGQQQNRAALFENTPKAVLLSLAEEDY
Serine/threonine-protein kinase pim-2 (Homo sapiens), sequence (Q9P1W9 whole entry, looked up): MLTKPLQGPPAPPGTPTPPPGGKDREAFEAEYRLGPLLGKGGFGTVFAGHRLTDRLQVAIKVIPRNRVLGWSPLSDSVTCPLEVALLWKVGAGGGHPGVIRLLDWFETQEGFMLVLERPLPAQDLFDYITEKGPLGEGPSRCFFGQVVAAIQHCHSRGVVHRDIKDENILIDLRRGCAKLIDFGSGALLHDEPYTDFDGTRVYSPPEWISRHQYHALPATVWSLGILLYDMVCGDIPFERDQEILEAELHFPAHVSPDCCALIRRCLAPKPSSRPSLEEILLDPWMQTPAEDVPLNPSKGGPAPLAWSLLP
Serine/threonine-protein kinase SIK1 (Homo sapiens), sequence (P57059 whole entry): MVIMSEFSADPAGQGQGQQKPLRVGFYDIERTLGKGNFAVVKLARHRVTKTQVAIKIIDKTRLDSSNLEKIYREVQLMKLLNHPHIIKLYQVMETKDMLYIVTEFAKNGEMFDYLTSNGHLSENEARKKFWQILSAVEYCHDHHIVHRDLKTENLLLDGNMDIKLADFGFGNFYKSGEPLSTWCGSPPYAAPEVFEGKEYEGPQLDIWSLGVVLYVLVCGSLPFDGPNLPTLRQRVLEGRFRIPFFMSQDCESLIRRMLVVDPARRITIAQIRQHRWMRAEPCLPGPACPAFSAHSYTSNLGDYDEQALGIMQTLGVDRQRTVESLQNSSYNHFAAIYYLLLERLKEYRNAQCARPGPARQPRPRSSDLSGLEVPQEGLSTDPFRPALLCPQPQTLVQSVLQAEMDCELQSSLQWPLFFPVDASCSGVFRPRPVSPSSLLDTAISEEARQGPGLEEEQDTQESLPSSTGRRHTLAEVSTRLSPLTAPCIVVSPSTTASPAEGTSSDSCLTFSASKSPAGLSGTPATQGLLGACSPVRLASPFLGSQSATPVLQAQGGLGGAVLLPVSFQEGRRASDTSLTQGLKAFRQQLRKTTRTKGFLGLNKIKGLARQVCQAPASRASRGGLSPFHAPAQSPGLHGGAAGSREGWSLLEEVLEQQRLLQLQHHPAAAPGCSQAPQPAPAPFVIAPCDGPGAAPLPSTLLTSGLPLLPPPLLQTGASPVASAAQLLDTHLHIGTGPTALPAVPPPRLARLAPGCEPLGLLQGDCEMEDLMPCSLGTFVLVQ
Serine/threonine-protein kinase SIK2 (Homo sapiens), sequence (Q9H0K1 whole entry, looked up): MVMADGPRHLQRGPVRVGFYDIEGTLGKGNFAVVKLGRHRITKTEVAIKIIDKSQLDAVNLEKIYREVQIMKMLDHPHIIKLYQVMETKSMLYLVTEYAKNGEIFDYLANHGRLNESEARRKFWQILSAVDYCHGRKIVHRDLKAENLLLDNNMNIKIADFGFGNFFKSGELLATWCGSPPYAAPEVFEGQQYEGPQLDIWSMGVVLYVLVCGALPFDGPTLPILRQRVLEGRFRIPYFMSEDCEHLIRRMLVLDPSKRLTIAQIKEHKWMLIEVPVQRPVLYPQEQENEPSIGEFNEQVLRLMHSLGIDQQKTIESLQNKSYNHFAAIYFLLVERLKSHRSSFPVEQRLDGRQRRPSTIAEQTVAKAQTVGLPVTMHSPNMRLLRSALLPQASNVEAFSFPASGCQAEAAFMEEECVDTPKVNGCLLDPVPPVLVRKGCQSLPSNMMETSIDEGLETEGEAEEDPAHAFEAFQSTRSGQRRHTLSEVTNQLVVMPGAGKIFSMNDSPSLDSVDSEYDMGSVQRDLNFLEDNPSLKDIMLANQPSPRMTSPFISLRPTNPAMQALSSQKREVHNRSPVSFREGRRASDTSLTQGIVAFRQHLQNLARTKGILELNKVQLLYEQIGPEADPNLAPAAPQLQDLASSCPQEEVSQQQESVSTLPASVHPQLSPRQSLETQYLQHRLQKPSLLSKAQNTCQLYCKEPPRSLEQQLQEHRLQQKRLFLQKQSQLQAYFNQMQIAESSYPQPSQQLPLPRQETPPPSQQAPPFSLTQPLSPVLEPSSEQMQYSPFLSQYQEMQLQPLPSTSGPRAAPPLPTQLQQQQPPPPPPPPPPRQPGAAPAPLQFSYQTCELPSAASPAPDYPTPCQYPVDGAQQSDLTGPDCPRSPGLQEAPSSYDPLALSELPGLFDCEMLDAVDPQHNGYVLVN

In the case of `CCn1c(-c2nonc2N)nc2cnc(Oc3cccc(NC(=O)c4ccc(OCCN5CCOCC5)cc4)c3)cc21`, the inhibition is 11% in assay [1]; -1.22% in [2]; -0.7% in assay [3]; -3.59% in assay [4]; 6.37% in assay [5]; 3.34% in assay [6]. For the same molecule, the inhibition was 1.77% in assay [7]; 0.47% in assay [8]; 10.4% in assay [9]; -0.49% in assay [10]; 0.68% in assay [11]; -1.8% in [12]. Also, the inhibition in assay [13] came out at 2.09%; in assay [14], 0.82%; in assay [15], 1.44%; in assay [16], 4.8%; in assay [17], 10.1%; in assay [18], 8.55%. The inhibition in assay [19] stood at 13.8%; in [20], 0.71%.
On to `CN1CCC(C(=O)Nc2n[nH]c3nnc(-c4ccccc4)cc23)CC1`, for which the inhibition in [1] is 0.72%; in assay [2], 0.17%; in assay [3] it was 0.71%; in [4], 5.33%; in assay [5], 11.3%; in assay [6], 6.18%. Further, the inhibition was 9.48% in assay [7]; 1.63% in assay [8]; 3.41% in assay [9]; 0.6% in [10]; 1.49% in [11]; -0.11% in assay [12]. Besides, the inhibition in assay [13] came out at 3.84%; in [14], 1.41%; in assay [15], 3.73%; in [16] it was 7.3%; in [17], 7.57%; in assay [18], 6.82%. Also, the values for the inhibition in assay [19] and in assay [20] were 8.16% and 2.09%, respectively.
For `Cc1cccc(-c2n[nH]cc2-c2ccc3ncccc3n2)n1`, the inhibition in [1] was -0.03%; in assay [2], -0.24%; in assay [3], 1.18%; in [4], 1.19%; in assay [5], 2.02%; in assay [6], -0.65%. Also, the inhibition in assay [7] is -0.32%; in [8], -0.24%; in assay [9], 0.02%; in assay [10], 0.22%; in assay [11] it was -0.16%; in [12], -1.47%. Moreover, the inhibition in assay [13] was -1.14%; in [14], 0.08%; in assay [15], 0.05%; in [16], -0.73%; in [17], 3.97%; in assay [18], 3.18%. The figures for the inhibition in [19] and in assay [20] were 13.8% and -2.48%, respectively.
For the molecule `O=C1Nc2ccc(C(=O)c3ccco3)cc2C1=Cc1cc(Cl)c(O)c(Cl)c1`, the inhibition is 8.29% in [1]; -0.44% in assay [2]; -0.13% in assay [3]; 2.98% in assay [4]; 9.29% in assay [5]; 3.61% in [6]. Also, the inhibition came to 2.94% in [7]; 3.39% in [8]; 31.8% in assay [9]; 2.1% in [10]; 17.9% in assay [11]; 12% in assay [12]. Besides, the inhibition in assay [13] came to 53.4%; in assay [14], 1.97%; in [15], 8.16%; in assay [16], 4.01%; in assay [17], 10.6%; in assay [18] it was 10.5%. The values for the inhibition in [19] and in assay [20] were 6.6% and 4.59%, respectively.
Consider `N#Cc1c(NC(=O)c2cccc3ccccc23)sc2c1CCCC2`, for which the inhibition in assay [1] was 1.22%; in assay [2], -0.47%; in [3], -1.11%; in assay [4], 8.32%; in assay [5], 5.08%; in [6], 2.74%. Further, the inhibition in [7] was 1.46%; in [8], 0.51%; in assay [9] it was 0.27%; in [10], -0.34%; in assay [11], -0.27%; in [12], -0.51%. Also, the inhibition was -1.85% in assay [13]; 0.72% in [14]; 0.28% in assay [15]; 7.26% in [16]; 9.67% in assay [17]; 2.47% in [18]. In addition, the values for the inhibition in assay [19] and in assay [20] were 12.4% and 0.12%, respectively.
For the molecule `O=C1NC(=O)C(N2CCc3ccccc32)=C1c1ccc(Cl)cc1`, the inhibition is 2.02% in [1]; 0.1% in [2]; -1.5% in assay [3]; 3.36% in assay [4]; 5.29% in assay [5]; 4.72% in [6]. Moreover, the inhibition in [7] was 2.26%; in [8], 0.92%; in [9] it was 1.27%; in [10], 0.55%; in assay [11] it was 0.77%; in assay [12], -1.28%. Also, the inhibition in assay [13] is -2.25%; in [14], 1.12%; in assay [15], 0.55%; in assay [16], 5.76%; in assay [17], 7.18%; in [18] it was 1.33%. For the same molecule, the results for the inhibition in [19] and in [20] were 5.15% and 3.01%, respectively.
`NC(=O)c1cccc(Nc2nccc(Nc3cccc4[nH]ncc34)n2)c1`: the inhibition in [1] was 10.3%; in assay [2] it was 0.03%; in [3], 1.81%; in assay [4], 0.63%; in assay [5], 12.6%; in [6], -5.45%. For the same molecule, the inhibition in assay [7] was -1.62%; in [8] it was 0.6%; in assay [9] it was 1.43%; in assay [10], 0.4%; in [11] it was 1.09%; in [12], -0.77%. Besides, the inhibition in assay [13] is 3.49%; in [14], -1.41%; in assay [15], -1%; in [16], 14.8%; in assay [17], 68.5%; in assay [18] it was -4.28%. The inhibition in assay [19] was found to be 32.5%; in [20], 0.88%.
